# In the supplement of paper PMC6411743:
# ± gives the standard deviation of the averaged measurements. Of roughly 6,500 targets only a part is listed; those with the largest changes were picked by preference.
# Columns and labels:
# Assay in all cases: NP40-soluble protein abundance relative to vehicle (solubility fold change) (ratio); higher = more soluble protein in presence of ATP
# LAGE3 = target: T1, LAGE3 (UniProt Q14657)
# T1 sequence (whole entry): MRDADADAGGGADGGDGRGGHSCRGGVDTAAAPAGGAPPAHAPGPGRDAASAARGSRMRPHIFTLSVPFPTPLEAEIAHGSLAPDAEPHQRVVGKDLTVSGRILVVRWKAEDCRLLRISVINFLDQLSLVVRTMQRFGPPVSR
# Summary of the method: (§1)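 Data come from three independent experiments in which Dounce-homogenised Jurkat crude lysate was treated at eight concentrations from 0.1 to 10 mM. Treatment ran 10 min at room temperature and then 3 min at 37 °C, after which 0.8% NP40 and benzonase were added for 60 min at 4 °C before ultracentrifugation. The supernatant underwent TMT labelling and LC-MS/MS, and vsn-normalised intensities were expressed as fold change against the detergent-processed vehicle in each replicate.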
# NHLRC2 = target: T2, NHLRC2 (UniProt Q8NBF2)
# T2 sequence (whole entry): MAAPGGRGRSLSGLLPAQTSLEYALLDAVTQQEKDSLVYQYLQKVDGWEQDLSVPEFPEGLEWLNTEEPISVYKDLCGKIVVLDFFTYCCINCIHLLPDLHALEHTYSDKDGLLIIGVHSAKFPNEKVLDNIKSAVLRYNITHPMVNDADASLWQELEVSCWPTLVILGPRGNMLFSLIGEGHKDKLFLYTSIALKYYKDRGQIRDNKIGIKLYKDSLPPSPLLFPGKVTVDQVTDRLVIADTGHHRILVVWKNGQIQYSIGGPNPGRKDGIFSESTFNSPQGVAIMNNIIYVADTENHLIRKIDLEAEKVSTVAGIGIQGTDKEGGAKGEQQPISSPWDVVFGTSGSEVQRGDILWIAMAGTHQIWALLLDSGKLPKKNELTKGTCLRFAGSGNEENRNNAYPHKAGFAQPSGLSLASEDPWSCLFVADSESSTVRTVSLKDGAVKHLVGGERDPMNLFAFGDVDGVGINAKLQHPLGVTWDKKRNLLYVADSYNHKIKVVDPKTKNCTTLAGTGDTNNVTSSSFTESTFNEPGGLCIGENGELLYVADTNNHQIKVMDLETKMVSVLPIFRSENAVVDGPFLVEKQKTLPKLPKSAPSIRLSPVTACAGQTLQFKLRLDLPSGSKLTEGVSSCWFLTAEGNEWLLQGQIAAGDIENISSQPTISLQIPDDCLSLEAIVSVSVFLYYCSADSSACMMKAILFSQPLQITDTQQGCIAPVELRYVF
# Summary of the method: as §1
# PSMD6 = target: T3, PSMD6 (UniProt Q15008)
# T3 sequence (whole entry): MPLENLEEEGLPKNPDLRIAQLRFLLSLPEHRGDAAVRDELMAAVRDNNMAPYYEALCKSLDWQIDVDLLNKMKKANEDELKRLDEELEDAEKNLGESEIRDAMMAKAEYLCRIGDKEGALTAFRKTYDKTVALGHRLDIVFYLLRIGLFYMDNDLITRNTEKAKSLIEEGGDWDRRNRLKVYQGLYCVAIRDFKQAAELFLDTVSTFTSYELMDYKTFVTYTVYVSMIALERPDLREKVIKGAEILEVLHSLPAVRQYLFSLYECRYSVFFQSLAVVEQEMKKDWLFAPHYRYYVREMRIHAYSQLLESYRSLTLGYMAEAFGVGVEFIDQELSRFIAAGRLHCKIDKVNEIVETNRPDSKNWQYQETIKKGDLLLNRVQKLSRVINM
# Summary of the method: as §1
# [1] = target: T4, UniProt Q12805|Q12805-2|Q12805-3|Q12805-4
# T4 sequence (whole entry): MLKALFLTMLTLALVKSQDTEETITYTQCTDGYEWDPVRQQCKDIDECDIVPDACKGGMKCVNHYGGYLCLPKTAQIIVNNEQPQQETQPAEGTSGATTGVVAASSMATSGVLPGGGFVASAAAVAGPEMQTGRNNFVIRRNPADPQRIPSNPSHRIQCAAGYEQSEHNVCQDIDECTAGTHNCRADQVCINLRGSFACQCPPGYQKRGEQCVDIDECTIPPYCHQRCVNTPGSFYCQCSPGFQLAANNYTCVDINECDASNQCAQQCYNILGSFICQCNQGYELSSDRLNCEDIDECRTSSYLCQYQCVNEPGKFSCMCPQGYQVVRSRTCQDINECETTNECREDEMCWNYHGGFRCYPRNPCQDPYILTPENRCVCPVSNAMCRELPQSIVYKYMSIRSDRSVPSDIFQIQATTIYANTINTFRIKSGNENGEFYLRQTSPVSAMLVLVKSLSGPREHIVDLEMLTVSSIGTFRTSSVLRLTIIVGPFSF
# Summary of the method: as §1
# UniProt Q53H96|Q53H96-2 = target: T5, UniProt Q53H96|Q53H96-2
# T5 sequence (whole entry): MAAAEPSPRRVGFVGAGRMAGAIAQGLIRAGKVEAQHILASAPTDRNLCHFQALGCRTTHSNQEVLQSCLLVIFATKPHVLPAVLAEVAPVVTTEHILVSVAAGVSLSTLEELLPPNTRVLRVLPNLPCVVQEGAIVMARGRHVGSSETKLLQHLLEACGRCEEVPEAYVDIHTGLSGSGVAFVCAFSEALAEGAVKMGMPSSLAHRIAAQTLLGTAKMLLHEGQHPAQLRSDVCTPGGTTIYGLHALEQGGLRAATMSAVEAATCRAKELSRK
# Summary of the method: as §1
# UniProt Q8N6R0 = target: T6, UniProt Q8N6R0
# T6 sequence (whole entry): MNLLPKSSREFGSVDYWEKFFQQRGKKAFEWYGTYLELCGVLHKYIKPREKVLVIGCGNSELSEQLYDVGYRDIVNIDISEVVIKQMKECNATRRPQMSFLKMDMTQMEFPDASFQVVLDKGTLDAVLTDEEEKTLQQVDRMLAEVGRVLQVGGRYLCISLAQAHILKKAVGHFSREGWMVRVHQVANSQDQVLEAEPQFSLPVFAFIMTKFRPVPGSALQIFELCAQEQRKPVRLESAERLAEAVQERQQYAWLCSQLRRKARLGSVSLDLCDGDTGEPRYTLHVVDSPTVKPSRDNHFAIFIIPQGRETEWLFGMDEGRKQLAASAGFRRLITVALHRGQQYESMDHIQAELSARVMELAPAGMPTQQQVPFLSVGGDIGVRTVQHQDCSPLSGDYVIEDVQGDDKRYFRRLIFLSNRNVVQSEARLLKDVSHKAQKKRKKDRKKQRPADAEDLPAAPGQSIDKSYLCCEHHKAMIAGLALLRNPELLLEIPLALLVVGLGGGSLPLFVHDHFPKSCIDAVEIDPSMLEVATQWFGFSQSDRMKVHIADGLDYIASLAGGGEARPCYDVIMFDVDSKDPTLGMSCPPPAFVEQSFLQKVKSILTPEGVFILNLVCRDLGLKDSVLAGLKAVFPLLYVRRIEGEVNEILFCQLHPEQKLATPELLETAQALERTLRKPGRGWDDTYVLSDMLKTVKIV
# Summary of the method: as §1
smiles,measurement,setting,value
Nc1ncnc2c1ncn2[C@@H]1O[C@H](COP(=O)(O)OP(=O)(O)OP(=O)(O)O)[C@@H](O)[C@H]1O [adenosine triphosphate],NP40-soluble protein abundance,LAGE3; concentration: 1mM,0.907 ± 0.071
same,NP40-soluble protein abundance,LAGE3; concentration: 2mM,0.909 ± 0.073
same,NP40-soluble protein abundance,LAGE3; concentration: 4mM,0.901 ± 0.029
same,NP40-soluble protein abundance,LAGE3; concentration: 6mM,0.881 ± 0.072
same,NP40-soluble protein abundance,LAGE3; concentration: 8mM,0.903 ± 0.034
same,NP40-soluble protein abundance,LAGE3; concentration: 10mM,0.882 ± 0.011
same,NP40-soluble protein abundance,NHLRC2; concentration: 1mM,1.01 ± 0.078
same,NP40-soluble protein abundance,NHLRC2; concentration: 2mM,0.994 ± 0.096
same,NP40-soluble protein abundance,NHLRC2; concentration: 4mM,0.979 ± 0.091
same,NP40-soluble protein abundance,NHLRC2; concentration: 6mM,0.976 ± 0.12
same,NP40-soluble protein abundance,NHLRC2; concentration: 8mM,0.985 ± 0.1
same,NP40-soluble protein abundance,NHLRC2; concentration: 10mM,0.983 ± 0.09
same,NP40-soluble protein abundance,PSMD6; concentration: 1mM,0.959 ± 0.015
same,NP40-soluble protein abundance,PSMD6; concentration: 2mM,0.9 ± 0.021
same,NP40-soluble protein abundance,PSMD6; concentration: 4mM,0.893 ± 0.022
same,NP40-soluble protein abundance,PSMD6; concentration: 6mM,0.889 ± 0.048
same,NP40-soluble protein abundance,PSMD6; concentration: 8mM,0.921 ± 0.032
same,NP40-soluble protein abundance,PSMD6; concentration: 10mM,0.886 ± 0.025
same,NP40-soluble protein abundance,[1]; concentration: 1mM,1.03 ± 0.091
same,NP40-soluble protein abundance,[1]; concentration: 2mM,1.04 ± 0.052
same,NP40-soluble protein abundance,[1]; concentration: 4mM,1.06 ± 0.075
same,NP40-soluble protein abundance,[1]; concentration: 6mM,1 ± 0.088
same,NP40-soluble protein abundance,[1]; concentration: 8mM,1.05 ± 0.023
same,NP40-soluble protein abundance,[1]; concentration: 10mM,1.04 ± 0.025
same,NP40-soluble protein abundance,UniProt Q53H96|Q53H96-2; concentration: 1mM,1.04 ± 0.076
same,NP40-soluble protein abundance,UniProt Q53H96|Q53H96-2; concentration: 2mM,1.06 ± 0.1
same,NP40-soluble protein abundance,UniProt Q53H96|Q53H96-2; concentration: 4mM,1.09 ± 0.08
same,NP40-soluble protein abundance,UniProt Q53H96|Q53H96-2; concentration: 6mM,1.01 ± 0.14
same,NP40-soluble protein abundance,UniProt Q53H96|Q53H96-2; concentration: 8mM,1.03 ± 0.11
same,NP40-soluble protein abundance,UniProt Q53H96|Q53H96-2; concentration: 10mM,1.03 ± 0.1
same,NP40-soluble protein abundance,UniProt Q8N6R0; concentration: 1mM,1.04 ± 0.096
same,NP40-soluble protein abundance,UniProt Q8N6R0; concentration: 2mM,1 ± 0.081
same,NP40-soluble protein abundance,UniProt Q8N6R0; concentration: 4mM,1.05 ± 0.072
same,NP40-soluble protein abundance,UniProt Q8N6R0; concentration: 6mM,0.979 ± 0.085
same,NP40-soluble protein abundance,UniProt Q8N6R0; concentration: 8mM,1.05 ± 0.075
same,NP40-soluble protein abundance,UniProt Q8N6R0; concentration: 10mM,1.01 ± 0.053
